Assay outcomes from PubChem BioAssay.
Rows were chosen to be rich in hits. Some 3% of all compounds tested hit in one or more screens of this group.
C8 TRAIL sens: caspase-8 TRAIL sensitization. NB7+C8 cells + TRAIL, ATPlite viability luminescence. inhibition (viability loss, TRAIL sensitization), % at 10 µM. 360,000 tested, 1% active. AID 624354;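 active = compounds causing at least 50% loss of cell viability in the single-dose screen, relative to plate controls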
SENP8 block-1: blocks the human protease SENP8; Q96LD8; purified SENP8, Z-RLRGG-aminoluciferin cleavage, luminescence; inhibition, % at 10 µM; 330,000 tested, 1.2% active; in the data active = inhibition above about 50%
Target sequence (Q96LD8 whole entry, looked up): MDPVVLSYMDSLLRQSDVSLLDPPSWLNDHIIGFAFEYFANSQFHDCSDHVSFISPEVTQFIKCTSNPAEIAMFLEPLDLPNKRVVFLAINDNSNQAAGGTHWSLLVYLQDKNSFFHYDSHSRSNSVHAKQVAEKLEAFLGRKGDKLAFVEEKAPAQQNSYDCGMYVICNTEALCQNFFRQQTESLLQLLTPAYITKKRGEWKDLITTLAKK
PPC-1+TRAIL kill: compounds killing PPC-1 cancer cells with TRAIL present (potentiator screen, no TRAIL-free arm); PPC-1 cells + TRAIL, ATPLite viability luminescence; cell killing (% activity), % at 4 µM or 5 µM; 220,000 tested, 0.41% active; AID 1443;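 active = cell killing above 50% in the first pass at 4 µM, then a duplicate retest at 5 µM averaging 50% or more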;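 also: plate controls were cells with TRAIL plus DMSO for no effect and medium-only wells lacking cells for full effect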
SENP8 block-2: inhibitors of human SENP8 protease | recombinant SENP8, Nedd8 substrate fluorescence | inhibition, % at 20 µM | 360,000 tested, 0.64% active; in the data active = inhibition mostly above about 40%, no sharp cut-off; inactive = mostly below about 27%
SENP6 inh: SENP6 protease inhibition; 330,000 tested, 1.8% active; inhibition, % at 10 µM; AID 2599; Recombinant SENP6 catalytic domain, aminoluciferin luminescence;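 active = inhibition above about 50% at the single tested dose, limit read from the data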;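 also: plate controls were DMSO wells with enzyme for no effect and DMSO wells lacking enzyme for full effect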
SENP7 inh: blocks the human protease SENP7 | inhibition, % at 5 µM | recombinant SENP7, Z-RLRGG-aminoluciferin luminescence, 40 min | Q9BQF6 | 330,000 tested, 1.5% active;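 active = inhibition above about 50% at the single test dose, limit read from the data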;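 also: plate controls were DMSO with enzyme for no effect and no enzyme buffer wells for full effect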
Target sequence (Q9BQF6 706-1050 limits assumed): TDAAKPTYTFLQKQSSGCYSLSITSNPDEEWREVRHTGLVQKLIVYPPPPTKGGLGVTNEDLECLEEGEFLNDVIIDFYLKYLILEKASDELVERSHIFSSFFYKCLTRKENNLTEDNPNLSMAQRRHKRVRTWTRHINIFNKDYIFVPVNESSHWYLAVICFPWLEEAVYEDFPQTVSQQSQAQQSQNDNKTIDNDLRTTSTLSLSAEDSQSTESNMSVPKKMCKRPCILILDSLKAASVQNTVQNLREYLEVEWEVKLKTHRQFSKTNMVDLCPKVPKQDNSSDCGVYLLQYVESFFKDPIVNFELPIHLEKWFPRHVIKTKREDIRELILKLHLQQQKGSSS
An asterisk follows results filed as active; i = inactive; x = no result given.

SMILES	C8 TRAIL sens	SENP8 block-1	PPC-1+TRAIL kill	SENP8 block-2	SENP6 inh	SENP7 inh
CC(=O)Nc1c(O)[nH]c2ccccc12	-46	-4	0	19	10	3
Cc1cccc(NC(=O)c2ccc(NC(C)c3ccccc3)c([N+](=O)[O-])c2)n1 (stereo not given)	-8	-8	17	22	-7	5
CCN(C(=O)COC(=O)c1cccnc1SC)C1CCS(=O)(=O)C1 (stereo not given)	-9	-4	39	13	1	-6
Cc1ccc(-c2ccc(/C=N/NC(=O)c3ccccc3O)o2)cc1	x	27	16	x	58*	54*
O=C1NCCN1c1ccccc1	-5	x	x	8	x	x
CCc1ccccc1NC(=O)COc1cccc(-n2cnnn2)c1	-3	-5	x	1	-32	-4
N#C/C=C1/NC(=O)c2ccccc2S1	-7	-4	20	44*	-1	7
O=C(Cc1ccc(OCc2ccccc2)cc1)NCc1ccc2c(c1)OCO2	11	x	x	7	x	x
C[C@H](CO)N1C[C@H](C)[C@@H](CN(C)S(=O)(=O)c2cn(C)cn2)OCc2cn(nn2)CCCC1=O	-8	x	x	21	x	x
COc1ccc(OCCN2C(=O)c3ccccc3C2=O)cc1	1	6	2	10	25	13
OC[C@@H]1CC[C@@H](Cc2ccc(-c3ccccc3)cc2)O1	1	x	x	18	x	63*
C#CCSc1nnc(-c2cc3c(C(F)(F)F)nn(C)c3s2)n1C	89*	-8	-6	-3	-9	-6
COc1ccc(-c2cc(C(=O)N3CCN(c4ccccc4O)CC3)c3ccccc3n2)cc1	63*	-19	x	i	-24	-7
CCS(=O)(=O)C1=NN2C(=N)/C(=C\c3ccc(OC(=O)c4ccco4)c(OC)c3)C(=O)N=C2S1	-6	53*	x	-30	4	-1
CC(=O)Nc1ccc(NC(=O)c2nc(S(=O)(=O)Cc3cccc(C)c3)ncc2Cl)cc1	90*	0	x	20	11	-1
O=C(O)C1CCN(c2c([N+](=O)[O-])cc(C(F)(F)F)cc2[N+](=O)[O-])CC1	-8	-2	37	10	4	4
Cc1ccccc1/C=C/c1nc2ccccc2c(=O)[nH]1	54*	69*	25	-71	12	86*
COc1ccc(-c2coc3c(C(=O)NCC4CCOCC4)cccc23)c(C)c1	21	x	x	-9	x	x
Cc1cccc(-n2ncc3c(N4CCCC4)ncnc32)c1	80*	29	44	9	41	25
Cc1cc(C)nc(SCC(=O)c2ccc(F)cc2F)n1	1	-13	x	8	-19	-5
Cc1cc(NC(=O)c2ccc(C(C)(C)C)cc2)no1	70*	x	x	10	x	x
Cc1ccc(C(=O)O/N=C(\N)c2cccc([N+](=O)[O-])c2)cc1	56*	12	20	14	44	49
COC(=O)/C=c1/sc2nc3ccccc3n2c1=O	1	-20	-5	40	-17	3
CNS(=O)(=O)c1cccc(C(=O)OCC(=O)N2CC(C)OC(C)C2)c1 (stereo not given)	-3	1	x	0	7	-2
O=C(OCC(=O)N1CCCc2ccccc21)c1ccc(F)c(S(=O)(=O)N2CCOCC2)c1	-15	15	x	10	-3	-1
SMILES	C8 TRAIL sens	SENP8 block-1	PPC-1+TRAIL kill	SENP8 block-2	SENP6 inh	SENP7 inh
CS(=O)(=O)c1ccc(C(=O)Nc2cccc(-c3nc4ccccc4[nH]3)c2)cc1	12	16	x	2	16	0
Cc1cc(N/N=C\c2ccccc2)nc(-c2ccccc2O)n1	56*	-11	34	-27	-13	-4
COc1ccc(-c2cc(CNc3nc(NC(C)C)nc4cc(-c5ccccc5)sc34)on2)cc1	80*	x	x	-257	x	x
NC(CO)C(=O)NNCc1ccc(O)c(O)c1O (stereo not given)	14	4	14	45*	9	16
COCCn1nnnc1C(c1ccc(OC)c(OC)c1)N1CCN(c2nc3ccccc3s2)CC1 (stereo not given)	-13	-5	71*	12	-17	-13
O=C(Nc1ccccc1)Nc1ccc2nnsc2c1	16	42	16	-4	54*	63*
O=C(NNC(=O)c1cccc2ccccc12)c1ccc(Br)cc1	-11	x	x	-3	x	x
O=C(CCN1C(=O)/C(=C/c2ccccc2)SC1=S)NC1CCS(=O)(=O)C1 (stereo not given)	19	16	x	12	17	-3
CC1CCN(c2ccc(-c3cccc(NC(=O)C(F)(F)F)c3)nn2)CC1	97*	49	x	-108	40	4
CCOC(=O)Oc1ccc(/C=C2\N=C(C)OC2=O)cc1	7	-8	x	6	-20	-11
CCCN(C)C1CN(Cc2cn(Cc3cccc(C(F)(F)F)c3)nn2)S(=O)(=O)C1 (stereo not given)	-7	x	x	15	x	x
COc1cc(OC)c(C(=O)O/N=C(\N)c2ccccn2)cc1OC	2	1	x	11	4	-6
CC(C)(C)c1ccc(C(=O)Nc2cccc(C(=O)N3CCOCC3)c2)cc1	63*	-6	x	9	10	4
O=C(CSc1nnc(-c2ccc(Br)cc2)o1)Nc1cccc(C(=O)O)c1	63*	-1	x	-1	-12	-13
Cc1cccc(C)c1-n1c(C)cc(/C=N\Nc2ccc([N+](=O)[O-])cn2)c1C	8	-7	23	37	-5	-6
COc1ccc(NC(=S)Nc2ccc3nc(C)c(C)nc3c2)cc1	-9	-1	-1	-115	-11	0
N#Cc1c(-n2ccnc2)cccc1-n1ccnc1	-7	6	13	25	3	3
Cc1ccc(CONC(=O)c2ccccc2)cc1	10	-6	12	-1	31	15
Cc1cccc(N(Cc2ccccc2)C(=O)CCl)c1	96*	x	7	4	x	x
COc1ccc(/C=N/NC(=O)c2ccncc2)cc1[N+](=O)[O-]	-7	-5	7	10	3	-2
CN(C(=O)c1ccc(NC(=O)Cc2cccc(NC(=O)C3CCCN(S(=O)(=O)c4cccc([N+](=O)[O-])c4)C3)c2)cc1)C1CC1 (stereo not given)	54*	x	x	10	x	x
O=P(Nc1ccccc1)(Nc1ccccc1)c1ccccc1	-8	x	x	16	x	x
O=C(c1ccc(CSc2nc3ccncc3[nH]2)cc1)N1CCN(c2cccc(Cl)c2)CC1	-9	-1	9	15	5	-4
CC1CCc2c(sc(NC(=O)C3=COCCO3)c2C(N)=O)C1 (stereo not given)	55*	-23	x	-346	-15	-13
O=C(N=Nc1c(O)[nH]c2ccc(Br)cc12)c1cc(-c2cccs2)nc2ccccc12	87*	x	16	-64	x	x
CC(C)C[C@H](NC(=O)c1nc[nH]c1C(=O)N[C@@H](CCCCNC(=O)OC(C)(C)C)C(=O)OC(C)(C)C)C(=O)OCc1ccccc1	63*	-8	x	7	-8	6
O=C1C(Cl)=C(NS(=O)(=O)c2ccc([N+](=O)[O-])cc2)C(=O)c2ccccc21	-3	11	2	53*	12	16
